In PubChem BioAssay AID1259343 (VanderVen Lab, College of Veterinary Medicine, Cornell …, 2017) one finds inhibition data, which are given here for 97 molecules.

Structures are written as SMILES. The campaign covered roughly 6,200 compounds. About 2,900 (47%) were called active. So high a share suggests a set chosen from earlier hits. The list shows a part of the results. Unmarked numbers belong to inactive results. Cut-off read from the data, not from the text of the source: active = inhibition above about 50%; inactive = the rest.

This experiment can be described thus: Mycobacterium tuberculosis growth inhibition, primary screen (AID 1259343). The following applies: inhibition: at 10 µM, stronger effect = higher value; outcome: 10 uM.
Broadly, the inhibition is the change of the read-out against control, counted positive when it falls. For `C#Cc1ccc(CN2CCC(C(=O)Nc3ccc(Oc4ccccc4)nc3)CC2)cc1`, the inhibition is -2.94%.

For the molecule `O=C(O)C1CC=CCC1C(=O)Nc1ccc(N2CCN(c3cccc(Cl)c3Cl)CC2)cc1` (configuration not stated), the inhibition is 21.6%.

Consider `C=CCOc1ccc(C2c3c(oc4ccc(C)cc4c3=O)C(=O)N2c2nccs2)cc1` (configuration not stated), for which the inhibition is -15.9%.

With `COC(=O)COc1cc(Cl)c(Cl)cc1Cl`, the inhibition is 77.4% (active).

On to `C=CCOc1ccc(-c2ccc(C#N)cc2)cc1`, for which the inhibition was -10.6%.

As for `CCOC(=O)C1=C(COC(=O)c2ccc([N+](=O)[O-])s2)NC(=O)NC1C` (configuration not stated), the inhibition was 21.7%.

Take `CCOc1ccc(N2C(=O)CSC2c2ccccc2N)cc1` (configuration not stated): the inhibition was 90.3% (active).

Take `O=C(Cc1cc(-c2ccc(F)cc2F)on1)NCCCc1ccccc1`: the inhibition is 54% (active).

Regarding `NC(=S)N=Nc1ccc(NN=C(N)N)cc1`, the inhibition is 101% (active).

`COc1ccc(-c2noc(CN3CCCC(OCc4ccccn4)C3)n2)cc1` (configuration not stated): the inhibition was 50.2% (active).

For `c1ccc(CCc2noc(CN3CCN(c4nc5ccccc5s4)CC3)n2)cc1`, the inhibition was 89.5% (active).

Turning to `Oc1ccc(Oc2ncc(Cl)cc2Cl)cc1`, the inhibition was 38.9%.

Regarding `CC(C)CN1C(=O)C(=Cc2c(N3CCN(CCO)CC3)nc3ccccn3c2=O)SC1=S`, the inhibition is 7.51%.

Regarding `Cc1ccc(-c2noc(CN3CCCc4ccccc43)n2)cc1`, the inhibition is 101% (active).

In the case of `O=[N+]([O-])c1ccc(NS(=O)(=O)c2ccc(Br)cc2)cc1`, the inhibition is 58.1% (active).

As to `Cc1cc(C)nc(Oc2ccc(Br)cc2Br)n1`, the inhibition is 75.3% (active).

As for `O=S(=O)(Oc1ccc2oc3ccccc3c2c1)c1ccc2c(c1)OCCO2`, the inhibition was 31.3%.

As for `Cc1cc(/C=N\O)c(C)n1-c1ccc(-c2ccccc2)cc1`, the inhibition was 79.1% (active).

`O=C(Nc1nnc(C2=COCCO2)o1)c1cc(Cl)cc(Cl)c1`: the inhibition is 93.4% (active).

`NC(=S)Nc1nc2ccccc2s1`: the inhibition was 89.5% (active).

In the case of `O=S(=O)(CCN1CCc2ccccc2C1)Oc1ccc(Br)cc1`, the inhibition was 98.6% (active).

`CCC(C)C(=O)Nc1ccc(Cl)c2cccnc12` (configuration not stated): the inhibition was -29.8%.

With `CSc1nc2cc(NC(=S)NC(=O)c3ccccc3)ccc2s1`, the inhibition was 91.3% (active).

Take `O=C(O)c1cn(Cc2ccccc2)nc1OCc1ccccc1`: the inhibition is 72.7% (active).

For the molecule `Cc1[nH]c2ccccc2c1C(c1cccnc1)c1c(C)[nH]c2ccccc12`, the inhibition is 45.9%.

Regarding `Cc1ccc(CNC(=O)c2c(O)nc3sccn3c2=O)cc1`, the inhibition was 74.4% (active).

For the molecule `Cc1cc(NC(=O)c2cccc(F)c2)n(-c2nc3c(c(=O)[nH]2)CCC3)n1`, the inhibition was 101% (active).

Turning to `O=c1c(O)c(-c2ccc(O)c(O)c2)oc2cc(O)cc(O)c12`, the inhibition was 36.4%.

For the molecule `COc1ccc(C(=O)COC(=O)c2ccccc2[N+](=O)[O-])cc1OC`, the inhibition is -15.5%.

As to `Cc1ccccc1C1c2[nH]c3ccccc3c2CCN1C(=O)c1cccc(C#CC(C)(C)O)c1` (configuration not stated), the inhibition is -3.93%.

Turning to `O=C1C(Cl)=C(Nc2cccc(Br)c2)C(=O)N1Cc1ccc(Br)cc1`, the inhibition is 61% (active).

`O=C(c1cc(COc2ccc3c(c2)CCCC3)on1)N1CCC(c2ccncc2)CC1`: the inhibition is 36.6%.

Take `CC(C)c1cnc(COc2ccc(Br)nc2)o1`: the inhibition is 38.6%.

In the case of `Cc1cc2oc(NC(=O)c3ccc(=O)n(C)c3)nc2c(C)c1Cl`, the inhibition was -2.23%.

Take `O=C(O)c1ccc2c(c1)C1C=CCC1C(c1ccc(Br)cc1)N2` (configuration not stated): the inhibition is 66.8% (active).

In the case of `CC(C)(CNC(=O)CCc1ccco1)c1ccc(Br)cc1`, the inhibition was 11.2%.

`N#CC1(NC(=O)c2cnc(-c3ccc4c(c3)OCO4)s2)CCCC1`: the inhibition is 86.4% (active).

Take `Cc1ccc(Cn2ncc3c(Nc4ccc(C)cc4)ncnc32)cc1`: the inhibition was 35.1%.

Take `CCOc1ccc(C=C2N=C(C(C)(C)C)OC2=O)cc1OC`: the inhibition was 23.4%.

Regarding `Cc1nc2ccc(N)cc2s1`, the inhibition is 94.6% (active).

Take `Cc1nnc(NC(=O)c2ccc(C(F)(F)F)cc2)o1`: the inhibition was 101% (active).

With `Brc1ccccc1-c1nnc(CSc2nnnn2C2CC2)o1`, the inhibition is 28.9%.

With `NC(COCc1ccccc1)c1csc(Nc2nncc3ccccc23)n1` (configuration not stated), the inhibition is 71% (active).

As to `C=CCN=c1scc(-c2ccc(C)cc2)n1N=C(C)c1cccnc1`, the inhibition is 84.7% (active).

As to `Cc1ccc(Cl)cc1N1CCN(C(=O)c2ccc(=O)[nH]c2)CC1`, the inhibition was 32.4%.

On to `CC(NC(=O)COc1ccc(C(F)(F)F)cc1)c1cccc(F)c1` (configuration not stated), for which the inhibition is 9.32%.

As for `CC1CCc2c(sc3nc(-c4ccc(N(C)C)cc4)nc(N4CCNCC4)c23)C1` (configuration not stated), the inhibition is 94.9% (active).

On to `c1ccc(-c2nc(Nc3ccc4c(c3)OCCO4)c3ccccc3n2)cc1`, for which the inhibition was -17%.

Regarding `Fc1ccc(-c2cnc(CSc3nnnn3C3CC3)o2)cc1`, the inhibition was 8.58%.

In the case of `CCc1c(C)nc(-n2nc(C)cc2NC(=O)c2ccc(F)c(F)c2)[nH]c1=O`, the inhibition was 99.7% (active).

`CCOC(=O)C1CCCN(C(=O)c2cc(-c3cccc(OC)c3)nc3cc(-c4ccccc4)nn23)C1` (configuration not stated): the inhibition was 1.82%.

Turning to `O=C(c1cccc(OC(F)F)c1)N1CCN(Cc2ccc(-c3noc(-c4ccco4)n3)cc2)CC1`, the inhibition is 91.3% (active).

As for `O=C(NCc1cccc(-c2ncc(-c3ccc(F)cc3)[nH]2)c1)c1cccs1`, the inhibition is 22.9%.

`CC(C)NS(=O)(=O)Cc1ccc(CNC(=O)Nc2ccc(-c3ccccc3)cc2)cc1`: the inhibition is -37.3%.

With `Cc1cc(N2CCNCC2)nc(-c2ccc(C(F)(F)F)cc2)n1`, the inhibition was 82% (active).

Turning to `O=C(/C=C/C(=O)Oc1ccccc1C(=O)O)Oc1ccccc1C(=O)O`, the inhibition was 26.7%.

With `c1ccc(-c2nc3c(c(N4CCN(Cc5cccc6cccnc56)CC4)n2)CCC3)cc1`, the inhibition is 31.1%.

In the case of `Cc1cc(S(=O)(=O)Nc2cccc(Br)c2)ccc1Br`, the inhibition was 39.6%.

As to `CC1CCc2[nH]c3c(C(=O)NCC4CN(C)CCO4)cccc3c2C1` (configuration not stated), the inhibition was 39.4%.

Regarding `CN(Cc1ccc2ccccc2c1)C(=O)COc1ccccc1F`, the inhibition is 38.5%.

`O=C(Cc1cc(-c2cc3ccccc3o2)on1)N1CCCc2ccccc21`: the inhibition was 66.9% (active).

Regarding `CCCCCCCCN=C1NC(=O)CS1`, the inhibition was 95.8% (active).

For `COC(=O)c1sccc1S(=O)(=O)Nc1cc(C)ccc1OC`, the inhibition was 54.2% (active).

For `C=CCN(C(=O)c1cccc(OC)c1)c1nc2ccccc2s1`, the inhibition was -37.8%.

For the molecule `C=CC[P+](N(CCC)CCC)(N(CCC)CCC)N(CCC)CCC`, the inhibition was 80% (active).

As for `Oc1ccc(Nc2nc3nonc3nc2Nc2cccc(Br)c2)cc1`, the inhibition is 49.2%.

Consider `O=C(/C=C(\O)c1ccccc1)c1ccccc1O`, for which the inhibition was 100% (active).

As to `CN1CCN(CC(O)COc2ccc(C34CC5CC(CC(C5)C3)C4)cc2)CC1` (configuration not stated), the inhibition was 101% (active).

As for `c1ccc(Cc2nc(CCOc3ccccc3)n[nH]2)cc1`, the inhibition is 36.5%.

Turning to `COc1ccc(-c2coc3c(O)c(OC)ccc3c2=O)cc1`, the inhibition was 67% (active).

Take `S=c1[nH]nc(SCc2c(Cl)cccc2Cl)s1`: the inhibition is 23.4%.

For `CC(C)(C)c1ccc(OCc2ccc(C(=O)OCC#N)cc2)cc1`, the inhibition was -2.26%.

With `CCOc1ccc(NC(=O)c2ccc(Cl)o2)cc1`, the inhibition was 17%.

In the case of `O=C(NCC(O)COc1cccc(Cl)c1Cl)C1CC1c1ccco1` (configuration not stated), the inhibition was 12.8%.

Take `CSc1nsc(SC)c1NC(=O)OC1CCCCC1`: the inhibition was 11.5%.

On to `CN(Cc1ccc(Cl)cc1)Cc1cc2c(cc1O)CCC2`, for which the inhibition is 22.8%.

Take `Cc1cc(OCc2cccc(Cl)c2)ccc1N`: the inhibition was 92.4% (active).

As for `Cc1ccc(C2=NN(C(=O)CN3CCc4ccccc4C3)C(c3ccccc3C)C2)c(C)c1` (configuration not stated), the inhibition is 40.4%.

As to `Cc1cc(NC(=O)COc2ccc(Cl)cc2Cl)n(-c2nc(C)c(C)c(=O)[nH]2)n1`, the inhibition was -28.7%.

On to `Cc1cc(=O)[nH]c(-n2nc(C)cc2NC(=O)c2cccc(C(F)(F)F)c2)n1`, for which the inhibition is 102% (active).

In the case of `O=C(NC1CCCCCC1)c1ccco1`, the inhibition is 55.1% (active).

As to `COCCC(=O)N1CCC(C(=O)Nc2cccc(-c3cccc(Cl)c3)c2)CC1`, the inhibition was 8.7%.

For the molecule `CC(C)c1cc(=O)[nH]c(-n2nc(-c3cccs3)cc2N)n1`, the inhibition was 1.53%.

On to `CC(C)(C)c1ccc(C(O)c2ncc(-c3ccccc3)[nH]2)cc1` (configuration not stated), for which the inhibition was 13.8%.

With `Cc1ccc(F)cc1NS(=O)(=O)c1cc(Cl)sc1Cl`, the inhibition is 94.1% (active).

`CC(NC(=O)C/C=C/c1cccc(F)c1)C(O)Cc1ccccc1` (configuration not stated): the inhibition is 15.7%.

`CC(C)CSc1nnc(SCC(=O)Nc2ccc(C#N)cc2)s1`: the inhibition was -25.3%.

On to `O=C(c1cc(COc2cccc(C(F)(F)F)c2)on1)N1CCCN(c2ncccn2)CC1`, for which the inhibition result was “inactive”.

`CCN1CCc2nc3ccccc3c(C(=O)NCc3ccc(OC)cc3)c2C1`: the inhibition was -11%.

As to `O=C(c1cc(COc2ccc3c(c2)CCCC3)on1)N1CCCN(c2ncccn2)CC1`, the inhibition was 71.4% (active).

In the case of `c1ccc(Sc2c(-c3ccccc3)nc3ncccn23)cc1`, the inhibition entry was “inactive”.

With `COc1ccc2c(c1)CCC1C2CC[C@@]2(C)C1CC[C@@H]2O` (some centres not stated), the inhibition was 46%.

On to `O=c1[nH]c2ccccc2n1CCCSc1nnc(COc2ccccc2Cl)o1`, for which the inhibition was 42.5%.

Turning to `CN=c1scc(-c2c(-c3ccccc3)n(C)c3ccccc23)n1C`, the inhibition was 25.1%.

For `O=C(NCc1ccc(S(=O)(=O)N2CCCCC2)cc1)NCc1cccc(C(F)(F)F)c1`, the inhibition is 91.4% (active).

`CCOCCC1(C(=O)Nc2ccc(CC)cc2)CCC1`: the inhibition was 75.8% (active).

On to `COC(=O)CSCCOc1ccc(OCCSCC(=O)OC)cc1`, for which the inhibition is 88.5% (active).
